Results as given in the supplement of paper PMC7411054.
Where a name gives a salt, the structure may show the parent alone.

Key:
Experiment in all cases: phenotypically active (imaging signature differs from DMSO and reproducible) at any of 0.3-9 uM (binary (1 = active, 0 = inactive)); higher = active
Details in all cases: treatment time: 24 h
[1] = tested on: A549-ACTB-RAB5A
In short: (§1)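 Two criteria together defined phenotypic activity: deviation and reproducibility. Deviation meant ≥3 of 4 wells beyond the 95th percentile of Euclidean distances in solvent control wells, and reproducibility meant a median replicate Pearson correlation above the 95th percentile of non-replicates. Wells had been treated for 24 h at 0.3, 1, 3 or 9 µM in fifteen gene-edited A549, HepG2 and WPMY1 reporter lines before live imaging.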

[2] = tested on: A549-CANX-COX4
In short: as §1

[3] = tested on: A549-GM130-SQSTM1
In short: as §1

[4] = tested on: A549-TP53BP1-CLTA
In short: as §1

[5] = tested on: A549-TUBA1B-RELA
In short: as §1

[6] = tested on: HepG2-ACTB-RAB5A
In short: as §1

[7] = tested on: HepG2-CANX-COX4
In short: as §1

[8] = tested on: HepG2-GM130-SQSTM1
In short: as §1

[9] = tested on: HepG2-TP53BP1-CLTA
In short: as §1

[10] = tested on: HepG2-TUBA1B-RELA
In short: as §1

[11] = tested on: WPMY1-ACTB-RAB5A
In short: as §1

[12] = tested on: WPMY1-CANX-COX4
In short: as §1

[13] = tested on: WPMY1-GM130-SQSTM1
In short: as §1

[14] = tested on: WPMY1-TP53BP1-CLTA
In short: as §1

[15] = tested on: WPMY1-TUBA1B-RELA
In short: as §1

Measured: phenotypically active

NS(=O)(=O)c1cc(Cl)c(Cl)c(S(N)(=O)=O)c1 [diclofenamide]
inactive: [1] 0 | [2] 0 | [3] 0 | [4] 0 | [5] 0 | [6] 0 | [7] 0 | [8] 0 | [9] 0 | [10] 0 | [11] 0 | [12] 0 | [13] 0 | [14] 0 | [15] 0

CCOc1cc([C@@H](CS(C)(=O)=O)N2C(=O)c3cccc(NC(C)=O)c3C2=O)ccc1OC [apremilast]
inactive: [1] 0 | [2] 0 | [3] 0 | [4] 0 | [5] 0 | [6] 0 | [7] 0 | [8] 0 | [9] 0 | [10] 0 | [11] 0 | [12] 0 | [13] 0 | [14] 0 | [15] 0

c1ccc2c(c1)CN1CCCC1=N2 [Desoxypeganine Hydrochloride]
inactive: [1] 0 | [2] 0 | [3] 0 | [4] 0 | [5] 0 | [6] 0 | [7] 0 | [8] 0 | [9] 0 | [10] 0 | [11] 0 | [12] 0 | [13] 0 | [14] 0 | [15] 0

N#Cc1ccccc1OCC(O)CNCCNC(=O)Nc1ccccc1 (stereo not given)
inactive: [1] 0 | [2] 0 | [3] 0 | [4] 0 | [5] 0 | [6] 0 | [7] 0 | [8] 0 | [9] 0 | [10] 0 | [11] 0 | [12] 0 | [13] 0 | [14] 0 | [15] 0

O=c1ncccn1[C@@H]1O[C@H](CO)[C@@H](O)[C@H]1O [Zebularine]
inactive: [1] 0 | [2] 0 | [3] 0 | [4] 0 | [5] 0 | [6] 0 | [7] 0 | [8] 0 | [9] 0 | [10] 0 | [11] 0 | [12] 0 | [13] 0 | [14] 0 | [15] 0

CN(C)CCOC(=O)C(c1ccccc1)C1(O)CCCC1 (stereo not given) [cyclopentolate]
inactive: [1] 0 | [2] 0 | [3] 0 | [4] 0 | [5] 0 | [6] 0 | [7] 0 | [8] 0 | [9] 0 | [10] 0 | [11] 0 | [12] 0 | [13] 0 | [14] 0 | [15] 0

O=C(O)c1cc(/N=N/c2ccc(O)c(C(=O)O)c2)ccc1O [olsalazine]
inactive: [1] 0 | [2] 0 | [3] 0 | [4] 0 | [5] 0 | [6] 0 | [7] 0 | [8] 0 | [9] 0 | [10] 0 | [11] 0 | [12] 0 | [13] 0 | [14] 0 | [15] 0

C[N+](C)(C)CCOC(N)=O [Carbamoylcholine chloride]
inactive: [1] 0 | [2] 0 | [3] 0 | [4] 0 | [5] 0 | [6] 0 | [7] 0 | [8] 0 | [9] 0 | [10] 0 | [11] 0 | [12] 0 | [13] 0 | [14] 0 | [15] 0

CC(C)[C@](O)(c1ccc2cc(OC(F)F)c(OC(F)F)cc2c1)c1c[nH]nn1
inactive: [1] 0 | [2] 0 | [3] 0 | [4] 0 | [5] 0 | [6] 0 | [7] 0 | [8] 0 | [9] 0 | [10] 0 | [11] 0 | [12] 0 | [13] 0 | [14] 0 | [15] 0

Cc1ccnn1-c1ccc(C(=O)N2CCN(S(=O)(=O)c3ccc(Cl)c(C(F)(F)F)c3)CC2)cc1
inactive: [1] 0 | [2] 0 | [3] 0 | [4] 0 | [5] 0 | [6] 0 | [7] 0 | [8] 0 | [9] 0 | [10] 0 | [11] 0 | [12] 0 | [13] 0 | [14] 0 | [15] 0

Cn1nnc2c(C(N)=O)ncn2c1=O [temozolomide]
inactive: [1] 0 | [2] 0 | [3] 0 | [4] 0 | [5] 0 | [6] 0 | [7] 0 | [8] 0 | [9] 0 | [10] 0 | [11] 0 | [12] 0 | [13] 0 | [14] 0 | [15] 0

CC(C)OC(=O)C(C)(C)Oc1ccc(C(=O)c2ccc(Cl)cc2)cc1 [Fenofibrate]
inactive: [1] 0 | [2] 0 | [3] 0 | [4] 0 | [5] 0 | [6] 0 | [7] 0 | [8] 0 | [9] 0 | [10] 0 | [11] 0 | [12] 0 | [13] 0 | [14] 0 | [15] 0

CCOC(=O)[C@H](CCc1ccccc1)N[C@@H](C)C(=O)N1CCC[C@H]1C(=O)O [enalapril]
inactive: [1] 0 | [2] 0 | [3] 0 | [4] 0 | [5] 0 | [6] 0 | [7] 0 | [8] 0 | [9] 0 | [10] 0 | [11] 0 | [12] 0 | [13] 0 | [14] 0 | [15] 0

CCCCCOC(=O)Nc1nc(=O)n([C@@H]2O[C@H](C)[C@@H](O)[C@H]2O)cc1F [capecitabine]
inactive: [1] 0 | [2] 0 | [3] 0 | [4] 0 | [5] 0 | [6] 0 | [7] 0 | [8] 0 | [9] 0 | [10] 0 | [11] 0 | [12] 0 | [13] 0 | [14] 0 | [15] 0

CC(C)NCCCC1(C(N)=O)c2ccccc2-c2ccccc21 [indecainide]
inactive: [1] 0 | [2] 0 | [3] 0 | [4] 0 | [5] 0 | [6] 0 | [7] 0 | [8] 0 | [9] 0 | [10] 0 | [11] 0 | [12] 0 | [13] 0 | [14] 0 | [15] 0

CCCCCCCCCN1C[C@H](O)[C@@H](O)[C@H](O)[C@H]1CO [N-Nonyldeoxynojirimycin]
inactive: [1] 0 | [2] 0 | [3] 0 | [4] 0 | [5] 0 | [6] 0 | [7] 0 | [8] 0 | [9] 0 | [10] 0 | [11] 0 | [12] 0 | [13] 0 | [14] 0 | [15] 0

O=C(O)c1cccc(C(=O)O)n1 [2,6-Pyridinedicarboxylic Acid]
inactive: [1] 0 | [2] 0 | [3] 0 | [4] 0 | [5] 0 | [6] 0 | [7] 0 | [8] 0 | [9] 0 | [10] 0 | [11] 0 | [12] 0 | [13] 0 | [14] 0 | [15] 0

C/C=C(/C(=C/C)c1ccc(O)cc1)c1ccc(O)cc1 [dienestrol]
inactive: [1] 0 | [2] 0 | [3] 0 | [4] 0 | [5] 0 | [6] 0 | [7] 0 | [8] 0 | [9] 0 | [10] 0 | [11] 0 | [12] 0 | [13] 0 | [14] 0 | [15] 0

CN(C)C(=N)NC(=N)N [Metformin hydrochloride]
inactive: [1] 0 | [2] 0 | [3] 0 | [4] 0 | [5] 0 | [6] 0 | [7] 0 | [8] 0 | [9] 0 | [10] 0 | [11] 0 | [12] 0 | [13] 0 | [14] 0 | [15] 0

CC[N@@+]1(C)[C@@H]2CC[C@H]1C[C@@H](OC(=O)[C@]1(c3ccccc3)CC[C@H](C(=O)O[C@H]3C[C@H]4CC[C@@H](C3)[N@+]4(C)CC)c3ccccc31)C2 [beta- Belladonnine dichloroethylate]
inactive: [1] 0 | [2] 0 | [3] 0 | [4] 0 | [5] 0 | [6] 0 | [7] 0 | [8] 0 | [9] 0 | [10] 0 | [11] 0 | [12] 0 | [13] 0 | [14] 0 | [15] 0

C[C@]1(OC(=O)/C=C/c2ccccc2)C[C@@H](O)[C@]2(O)C=CO[C@@H](O[C@@H]3O[C@H](CO)[C@@H](O)[C@H](O)[C@H]3O)[C@@H]21 [Harpagoside]
inactive: [1] 0 | [2] 0 | [3] 0 | [4] 0 | [5] 0 | [6] 0 | [7] 0 | [8] 0 | [9] 0 | [10] 0 | [11] 0 | [12] 0 | [13] 0 | [14] 0 | [15] 0
